An excerpt weighted towards active compounds, which were near 4.5% of everything screened.
ERK AVP block: vasopressin-driven ERK pathway inhibition; HEK293-V1b, vasopressin-stimulated pERK AlphaScreen; Potency, µM (series often up to 57.5 µM), hits mostly inhibitors; 72,000 compounds, 0.99% hits; AID 995; further: nearly all actives have a fitted effect of over 55% in size
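qHTS, compounds titrated on V1b-expressing HEK293 cells. Preincubation 30 min at 37C, vasopressin 25 nM for 5 min, lysis 10 min, bead incubation 5 hr at room temperature.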
Caspase-1 inhib: allosteric or competitive inhibitors of human caspase-1; P29466; Potency, µM (titrated, usually from 57.5 µM), hits mostly inhibitors; Caspase-1 enzyme, Ac-WEHD-AFC fluorogenic rate; AID 900; 75,000 compounds, 0.03% hits
Casp7 inh: caspase-7 (human) inhibition, allosteric or competitive | recombinant caspase-7, Ac-DEVD-AFC fluorescence rate | Potency, µM (doses to about 57.5 µM), actives largely listed as inhibitors | 75,000 compounds, 0.02% hits | AID 889 | P55210; active means well fitted inhibition curve with a large enough effect in the main read-out, with a control signal flat, not every such curve was filed as active; inconclusive means small, poorly fitted or top-dose-only effect, or a change in a side signal
TSHR ag: TSH receptor (human) agonism. HEK293-CNG-TSHR cells (CNG channel as cAMP sensor), membrane potential dye, cAMP. Potency, µM (series often up to 57.1 µM), actives largely listed as activators. 73,000 compounds, 0.48% hits. AID 926; active means well fitted activation curve with a large enough effect in the main read-out, with a control signal flat, not every such curve was filed as active; inconclusive means small, poorly fitted or top-dose-only effect, or a change in a side signal; inactive means no such curve, though single readings can be large or run the other way; reference of the percent scale not stated here;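 further: the control signal comes from parental cells without the receptor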
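HEK 293 cells stably expressing TSHR and a modified CNG channel, with CNG-only parental cells as counterscreen, were preloaded 60 min at room temperature with membrane potential dye containing 100 uM RO 20-1724. Compound exposure was 30 min, and depolarization was read as fluorescence at 590 nm.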
GBA activity: alters purified human glucocerebrosidase activity; 48,000 compounds, 1.1% hits; P04062; purified enzyme, resorufin glucoside fluorescence (screen aimed at inhibitors), 20 min; Potency, µM; in the data active means potency below about 15 µM; inconclusive means mostly about 16 µM to 33 µM;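 further: the screen sought inhibitors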
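Wild-type enzyme at 0.2 nM final in 50mM citric acid/KH2PO4, 10mM sodium taurocholate, 0.01% tween-20, pH 5.9, with resorufin beta-D-glucopyranoside at 30 uM final. Compounds titrated, 20 min at RT, red fluorescence read; AC50 from titration.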
HEK293 cAMP cs: counter-screen for TSHR agonists: cAMP increase in parental HEK293; AID 938; parental HEK293 CNG cAMP sensor, membrane potential fluorescence; 73,000 compounds, 2.5% hits; Potency, µM (doses to about 57.1 µM), most hits filed as activators; further: nearly all actives have a fitted effect of over 55% in size
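Parental HEK 293 cells stably expressing a cAMP-gated CNG channel were loaded with membrane potential dye containing 100 uM RO 20-1724 for 60 min. Compound added for 30 min; depolarization read as fluorescence intensity at 590 nm.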
Of the large screens only hits and unclear results are named; the others gave an inactive call; ! = not confirmed by another sample. Unless noted, the call rests on the fitted dose curve; in most records, active means well fitted curve in the direction sought with a large enough effect; inconclusive means small, poorly fitted or top-dose-only effect, or another doubt; inactive means no such curve, though single readings can be large; an effect the other way counts as inactive or inconclusive.

C/C(=N/NC1=NCCN1)c1cn(C2=NCCN2)nc1C	none (no result: GBA activity)
Cc1cccc2sc(NC(=O)Cn3cccc3)nc12	ERK AVP block 25µM (no result: GBA activity)
Cc1ccc(NC(=O)c2ccc(NS(=O)(=O)c3c(C)noc3C)cc2)cc1C	GBA activity 11
COc1ccccc1NC(=O)CSc1ncnc2c1oc1ccccc12	TSHR ag inconclusive, HEK293 cAMP cs inconclusive (no result: GBA activity)
CCCCN(C)S(=O)(=O)c1ccc(C(=O)Nc2nnc(-c3cccs3)o2)cc1	GBA activity 8.22
CCCC[S@@](=N)(=O)CC[C@@H](N)C(=O)O	TSHR ag inconclusive, HEK293 cAMP cs inconclusive (no result: GBA activity)
CCn1nc(C(=O)OCC(=O)c2cc(C)n(Cc3cccs3)c2C)c2ccccc2c1=O	TSHR ag inconclusive, HEK293 cAMP cs inconclusive
C/C(CCN1CCc2nc(-c3ccccc3)c(-c3ccccc3)cc2C1)=N\O[C@@H](C)CN1CCCc2nc(C)c(C)cc21	none (no result: GBA activity)
O=c1n(Cc2ccccc2Cl)c2sc3c(c2c2ncnn12)CCCC3	TSHR ag 20µM
O=C(Nc1cccnc1)c1ccc(Cl)c(S(=O)(=O)N2CCCCCC2)c1	ERK AVP block 20µM (no result: GBA activity)
COc1ccc(OC)c(S(=O)(=O)n2ccnc2)c1	none (no result: ERK AVP block, GBA activity)
COc1ccccc1N1CCN(Cc2nc(N)nc(Nc3ccc(C)c(Cl)c3)n2)CC1	ERK AVP block inconclusive, GBA activity 5.3
COc1ccc(NC(=O)c2cc(Cl)ccc2NC(=O)c2ccco2)c(OC)c1	TSHR ag inconclusive, HEK293 cAMP cs 25.1µM
Cn1c(=O)[nH]c(=O)c2c1nc(N(CCO)Cc1ccccc1)n2CCCc1ccccc1	none (no result: TSHR ag, GBA activity)
COc1cccc(Cn2c(-c3nonc3N)nc3ccccc32)c1	TSHR ag inconclusive, HEK293 cAMP cs 25µM
N#Cc1ccccc1NC(=O)c1ccc(-c2ccccc2Cl)o1	TSHR ag inconclusive, GBA activity inconclusive, HEK293 cAMP cs 25µM
O=C(Cn1c(=O)n2ncnc2c2c3c(sc21)CCCC3)c1ccccc1	TSHR ag inconclusive, HEK293 cAMP cs 25µM
CC(=O)c1cc(-c2nc3ccccc3n2C)n(C)c1	none
COc1c2c(nc3ccccc13)O[C@@H]([C@@](C)(O)CO)C2	none (no result: TSHR ag, GBA activity)
COC(=O)[C@@]1(Cc2ccc(F)cc2)[C@H]2c3cc(C(=O)N(C)C)n(Cc4ccsc4Br)c3C[C@H]2CN1C(=O)c1ccccc1	TSHR ag inconclusive, HEK293 cAMP cs 4µM (no result: GBA activity)
COC(=O)C1(Cc2ccccc2)C=C2C(=C(c3ccccc3)C(=O)C2C)CN1 (stereo not given)	Caspase-1 inhib inconclusive, Casp7 inh inconclusive, TSHR ag inconclusive, HEK293 cAMP cs 31.6µM (no result: GBA activity)
COc1ccccc1C(=O)N1CCN(c2cccc(Cl)c2)CC1	TSHR ag inconclusive, HEK293 cAMP cs inconclusive
COC(=O)[C@@]1(Cc2ccc(OC)cc2)[C@H]2c3cc(C(=O)N(C)C)n(CCO)c3C[C@H]2CN1C(=O)c1ccccc1	none (no result: GBA activity)
COc1ccccc1OCc1ccc(C(=O)NC(C)(C)C)o1	none
O=C(Nc1ccc2oc(-c3ccccc3F)nc2c1)c1ccc2c(c1)OCCO2	ERK AVP block 10µM
CN(CCCNC(=O)c1cn(C)c2ccc(S(=O)(=O)N(C)C)cc2c1=O)c1ccccc1	none (no result: GBA activity)
CC(C)(C)OC(=O)N1CC=C2C(C#N)=C(N)C(C#N)(C#N)C(c3cccs3)C2C1 (stereo not given)	Caspase-1 inhib inconclusive, GBA activity inconclusive
C[C@@]12CCC(=O)C=C1CC[C@@H]1[C@@H]2[C@H](O)C[C@]2(C)[C@@H]1CC[C@]2(O)C(=O)COC(=O)CCC(=O)O	TSHR ag inconclusive, HEK293 cAMP cs inconclusive (no result: GBA activity)
C[C@@H]1C=C[C@](Cc2ccccc2)(C(=O)NCCN2CCOCC2)N1C(=O)c1ccccc1	TSHR ag inconclusive, HEK293 cAMP cs 16µM (no result: GBA activity)
Cc1nc(N)nc2ccccc12	none (no result: GBA activity)
CCSC1=NC(=O)/C(=C2/C=Cc3ccccc3N2CC)S1	ERK AVP block 25µM
CCC(/C=C/C(C)C1CCC2C3CC=C4CC(O)CC[C@@]4(C)C3CC[C@@]12C)C(C)C (stereo not given in full)	none (no result: TSHR ag, GBA activity, HEK293 cAMP cs)
COc1cc(OC)cc(C(=O)N(Cc2nc(-c3cccc(C)c3)no2)C(C)C)c1	TSHR ag inconclusive, HEK293 cAMP cs 32µM
CCOC(=O)N1CCC(n2c(SCC(=O)NCCC3=CCCCC3)nc3ccccc3c2=O)CC1	TSHR ag inconclusive, HEK293 cAMP cs 6.3µM
Fc1ccccc1N1CCN(c2nc3ccccc3n3nnnc23)CC1	TSHR ag inconclusive, GBA activity 13, HEK293 cAMP cs inconclusive
Cn1ncc(C#N)c1/N=C/N(Cc1ccccc1)Cc1ccccc1	ERK AVP block inconclusive, TSHR ag inconclusive, HEK293 cAMP cs 15.8µM
CN(C)Cc1ccccc1-c1nc(N(C)C)c2ccccc2n1	TSHR ag inconclusive, HEK293 cAMP cs 10µM (no result: GBA activity)
COC(=O)c1ccc(NC(=O)C2CCCN2S(=O)(=O)c2ccc(C)cc2)cc1 (stereo not given)	ERK AVP block 25µM (no result: TSHR ag, GBA activity)
O=c1cc(-c2ccc(O)c(O)c2)oc2ccccc12	ERK AVP block 7.9µM (no result: TSHR ag, GBA activity, HEK293 cAMP cs)
COCCNc1nc2c(c(=O)n(C)c(=O)n2C)n1Cc1cccc(C)c1	none
O=C1c2ccccc2NC2CCCCC12 (stereo not given)	TSHR ag inconclusive, HEK293 cAMP cs 5µM
CC(=O)N1CCc2cc(Br)cc(S(=O)(=O)N3CCCCCC3)c21	none (no result: GBA activity)
O=C(c1cc(C(F)(F)F)cc(C(F)(F)F)c1)N1CCC2(CCN(Cc3ccncc3)CC2)CC1	TSHR ag inconclusive (no result: GBA activity)
COc1ccc(C(=O)n2c(-c3ccco3)nc3ccccc32)cc1	Caspase-1 inhib inconclusive, TSHR ag inconclusive, HEK293 cAMP cs 25µM
CCCn1c(-c2ccc(F)cc2)nc2c(NCCN(C(C)C)C(C)C)nc(C)nc21	TSHR ag inconclusive, HEK293 cAMP cs 13µM (no result: GBA activity)
CC(=O)OC[C@@H]1O[C@@H](O/N=C2/C[C@@H](O)[C@@H](O)[C@@H]3[C@H]4C(=O)N(c5ccc(F)cc5F)C(=O)[C@@H]4CC[C@@H]23)[C@H](OC(C)=O)[C@H](OC(C)=O)[C@@H]1OC(C)=O	none (no result: TSHR ag, GBA activity)
COc1ccc(NC(=O)c2ccc(NS(=O)(=O)c3c(C)noc3C)cc2)cc1OC	GBA activity 0.29
Cc1oc(-c2ccc(Cl)cc2)cc1-c1nn2c(-c3ccoc3C)nnc2s1	TSHR ag inconclusive, HEK293 cAMP cs 32µM
NCCC(=O)N[C@@H](Cc1cnc[nH]1)C(=O)O	none (no result: GBA activity)
COCC(C)n1c(C)cc(C(=O)COC(=O)c2c(NC(C)=O)sc(C)c2C)c1C (stereo not given)	TSHR ag 12.6µM
COc1cccc(-c2cncnc2NCc2cccc(C)c2)c1	TSHR ag inconclusive, HEK293 cAMP cs inconclusive (no result: GBA activity)
COc1ccc(NC(=O)Nc2ccc3c(c2)N(C)C(=O)CS3)cc1OC	ERK AVP block 25µM (no result: GBA activity)
COc1ccc(-c2cc(C(F)(F)F)n3ncc(C(=O)NCC4CCCO4)c3n2)cc1 (stereo not given)	Casp7 inh inconclusive, TSHR ag inconclusive, HEK293 cAMP cs 10µM (no result: Caspase-1 inhib)
CC(C)CC(c1nnnn1CC1CCCO1)N1CCN(c2cccc(Cl)c2)CC1 (stereo not given)	TSHR ag inconclusive, HEK293 cAMP cs 13µM (no result: GBA activity)
CCCCCCCCCCCCCCCCCCOC[C@@H](COP(=O)([O-])OCC[N+](C)(C)C)OC	none (no result: GBA activity)
